Test results taken from PubChem BioAssay (NCI).
The panel holds about 83,000 compounds, 20% with a hit somewhere; the sample as a whole holds those more often.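 Compound tested at a single concentration for 48 hours in 96-well plates; a percent growth value below 10 was scored as active.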 Activity calls are given as the source filed them.

tested on: T-47D breast; test: NCI-60 one-dose screen, 48 h (100 = growth as untreated, 0 = no growth, -100 = all killed); conditions: 10 µM unless noted
Description: Growth inhibition of the T-47D human tumor cell line is measured as a screen for anti-cancer activity. Cells are grown in 96 well plates and exposed to the test compound for 48 hours. Compounds are tested at a single concentration, which is 10^-5 M for most compounds. The reported endpoint is percent growth (GI% or GIPRCNT), where numbers from 0 - 100% represent growth inhibition, and numbers from -100% - 0 represent cell death. For example, a value of 40 represents 60% growth inhibition. A value of 0 means no net growth occurred over the course of the experiment. A value of -40 indicates 40% of cells at the beginning of the experiment died by the end of the experiment. A value of -100 means all cells are dead at the end of the experiment.
NCI-60 Human Tumor Cell Lines Screen was performed using the standard one-dose NCI protocol, which is described in more detail at https://dtp.cancer.gov/discovery_development/nci-60/default.htm.
Compounds with GIPRCNT values below 10 were considered active. Activity score was based on GIPRCNT using the following formula: […]
Score is 0 for GIPRCNT values of 100 or above, 50 for GIPRCNT values of 0, and 100 for GIPRCNT values of -100.

Structure (SMILES)	growth
C#CCNc1nc(NCCNC(=O)CCl)nc(N(C)CCCCc2ccccc2)n1	93% (inactive)
O=c1c2cc(Br)cc(Br)c2nc(-c2ccc(Cl)cc2)n1/N=C/c1cccc(F)c1	48.8% (inactive)
CCOC(=O)c1cnc(SCC)nc1SC#N	80.8% (inactive)
COc1ccc2nc3ccccc3c(NCc3ccc(C)cc3)c2c1	30.6% (inactive)
NNC(=O)CSc1nc2scc(-c3ccccc3)c2c(=O)n1-c1ccccc1	104% (inactive)
Cc1c(C(=O)CCl)c(=O)n(-c2ccccc2)n1C	34.3% (inactive)
NNc1ccc(S(N)(=O)=O)cc1	89.4% (inactive)
C[C@H](NC(=O)c1snnc1C1CC1)c1c(F)cccc1Cl	258% (inactive)
S=C(S)Oc1cccc2cccnc12	107% (inactive)
CC(CN1CCN(CC(C)Nc2ccnc3cc(Cl)ccc23)CC1)Nc1ccnc2cc(Cl)ccc12 (stereo not given)	-21.3% (active)
C=C[C@H]1CCC/C=C/[C@@H]2C[C@H](O)C[C@H]2[C@H](O)/C=C/C(=O)O1	-14% (active)
C=CCCCCOc1cccc(/C=C2\N=C3SCCCN3C2=O)c1	-2.85% (active)
Cc1ccc(C(=O)CC(=O)C(F)(F)C(F)(F)C(F)(F)F)s1	108% (inactive)
COc1cc(C2CC(c3ccccc3)=NN2C=O)ccc1Oc1ccnc2cc(Cl)ccc12 (stereo not given)	33.6% (inactive)
COc1cc2c(c(OC)c1O)C(=O)C(OC)C(c1ccc(O)c(O)c1)O2 (stereo not given)	50.3% (inactive)
CNC(=O)c1c(NC(=O)c2cccc(C(F)(F)F)c2)sc2c1CCC(=O)C2	-32.8% (active)
C[N+](C)(C)CC(=O)N/N=C\c1ccco1	97.7% (inactive)
CCN(CC)c1ccc2c(cc1=O)[C@@H](NC(C)=O)CCc1cc(OC)c(OC)c(OC)c1-2	82.2% (inactive)
N#CCCn1cnc2c(N)ncnc21	95.4% (inactive)
O=C1SCN(Cc2ccccc2)CN1Cc1ccccc1	52.2% (inactive)

Structure (SMILES)	growth
CCCCCCCCCCCC1=NC(C)(C)CN1CC(C)O (stereo not given)	58.9% (inactive)
O=C1OCC2=C1C(c1ccccc1)c1cc3c(cc1N2CCO)CCC3 (stereo not given)	37.8% (inactive)
COc1cc(C2CC(c3cccc(Nc4ccnc5cc(Cl)ccc45)c3)=NN2C=O)cc(OC)c1OC (stereo not given)	-4.07% (active)
COc1cnc2c(c1)C(=O)c1c-2n(CCCN2CCNCC2)c(=O)c2cc(Cl)ccc12	58.8% (inactive)
O=C(CCl)Nc1ccc2c(c1)C(=O)c1ccccc1C2=O	-71% (active)
O=[N+]([O-])c1ccc(N=Nc2c(NNc3ccc([N+](=O)[O-])cn3)cc(S(=O)(=O)O)c3ccccc23)nc1	90.9% (inactive)
CCOC(=O)c1ccc2c(c1)nc(-c1ccc(Cl)cc1)n2-c1cc(C(C)(C)C)[nH]n1	49.3% (inactive)
NC(N)=N/N=C/c1ccc(Cl)cc1	91.5% (inactive)
O=c1c2cc(Br)cc(Br)c2nc(-c2ccc(Cl)cc2)n1/N=C\c1ccccc1F	69.7% (inactive)
Cc1nn(-c2ccccc2)c2nc3c(nc12)C1=NCCN1C(c1ccc(Cl)cc1)N3 (stereo not given)	75.1% (inactive)
COc1cnc2c(c1)C(=O)c1c-2n(CCCN2CCN(C)CC2)c(=O)c2cc(Cl)ccc12	8.74% (active)
COc1cccc(C2C(C#N)=C(N)Oc3cc4c(cc32)OCO4)c1 (stereo not given)	59.9% (inactive)
O=C(c1ccccc1)C1OC1C(=O)c1ccccc1 (stereo not given)	-7.04% (active)
ClCCn1cnc2c(SCc3ccccc3Cl)ncnc21	52.8% (inactive)
CCCCCCCCCCCC1=NC(C)(C)CN1CCO	65.2% (inactive)
CS(=O)(=O)c1ccc(Cl)c([N+](=O)[O-])c1	104% (inactive)
COc1cccc(/C=N\Nc2ccc([N+](=O)[O-])cn2)c1O	30.1% (inactive)
COc1ccc(Oc2nc(Nc3ccc(N4CCOCC4)cc3)ncc2NC(=O)Nc2cccc(OC)c2)cc1	75.2% (inactive)
CC(C)(CCc1ccccn1)C(=O)CCCc1ccccn1	95.2% (inactive)
Cc1cc(O)c2cc3c(O)c(O)ccc3cc2c1	104% (inactive)
